TDP-43 yeast inh – TDP-43 toxicity inhibition in yeast; TDP-43 expressing yeast growth rescue, BacTiter-Glo, 24 h; Potency, µM (doses to about 46.1 µM), for the others: at the highest dose growth rescue (activation), most hits filed as activators; actives 1.8% (n = 410,000); note: % of control where 0% means no effect; nearly all actives have a fitted effect of over 50% in size
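Galactose-induced TDP-43 yeast, OD600=0.02, compound pinned; 24 hr, 30 deg C; BacTiter-Glo luminescence for growth. Inhibitors of TDP-43 toxicity read as activators.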
FUS suppressor – suppressors of FUS proteinopathy in yeast. Potency, µM (doses to about 76.6 µM), actives largely listed as activators. S. cerevisiae FUS-expressing, growth rescue, OD600, 24 h. actives 0.24% (n = 390,000). AID 1347120;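 note: plate controls were DMSO vehicle for no effect and reference control for full effect; nearly all actives have a fitted effect of over 55% in size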
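Galactose (2%) drives FUS expression in yeast precultured in raffinose; seeding density OD 0.005. Test compounds incubated 24hr at 30C and 99% humidity before absorbance at 600 nm was measured.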
Abeta rescue – compounds reversing amyloid beta toxicity in yeast; AID 1347071; Potency, µM (series often up to 46.1 µM), actives largely listed as activators; yeast expressing A-beta42, growth rescue, OD600, 48 h; response scale: 0% DMSO, 100% iron-clioquinol control; actives 0.063% (n = 410,000); note: nearly all actives have a fitted effect of over 55% in size
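Yeast growth medium received pinned compounds, then yeast cells expressing toxic A-beta were added; plates incubated at 30 C for 48 hr. Growth read as absorbance at 600 nm, normalized to DMSO and equimolar FeCl3 plus clioquinol controls.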
aSyn rescue – rescues yeast growth from alpha-synuclein toxicity | actives 0.14% (n = 370,000) | Potency, µM (doses to about 46.1 µM), inactives show at the highest dose growth rescue (activation), usual class: activators | Yeast expressing alpha-synuclein, growth rescue, BacTiter-Glo, 24 h; note: % of control where 0% means no effect; nearly all actives have a fitted effect of over 65% in size
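Rescue of yeast growth: cells expressing toxic alpha-synuclein, induced in galactose at OD600 0.02, incubated with compound 24 h at 30 C. ATP luminescence quantified growth; inhibitors of toxicity appear as activators.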
An asterisk follows results filed as active. Rows were chosen to be rich in hits. Some 2.1% of all compounds tested hit in one or more screens of this group. Calls come from the whole dose curve; as a rule, active = well fitted curve in the direction sought with a large enough effect; inconclusive = small, poorly fitted or top-dose-only effect, or another doubt; inactive = no such curve, though single readings can be large; an effect the other way counts as inactive or inconclusive. Potency is the fitted concentration of half-maximal effect.

How did CCc1nc2cccnc2n1-c1ccc(CC(=O)Nc2cccc(C)c2C)cc1 do in these assays?
TDP-43 yeast inh: 14%; FUS suppressor: inactive; Abeta rescue: inactive

Results for Cc1ccn2c(NC3CCCCC3)c(-c3ccc(C)o3)nc2c1 ?
aSyn rescue: -2%

Results for COc1ccc2c(C)cc(=S)[nH]c2c1 ?
TDP-43 yeast inh: 13µM*; FUS suppressor: inactive; Abeta rescue: inactive; aSyn rescue: 2%

How did CCOC(=O)Nc1ccc2c(c1)N(C(=O)CN(C)C)c1ccccc1S2 do in these assays?
TDP-43 yeast inh: -5%; FUS suppressor: inactive; Abeta rescue: inactive; aSyn rescue: -3%

What do the screens show for `O=C(OCC(=O)N1CCCc2ccccc21)c1ccccc1[N+](=O)[O-]`?
TDP-43 yeast inh: 35µM*; Abeta rescue: inactive; aSyn rescue: 6%

Results for Cc1cccc(NC(c2ccc(O)cc2)c2ccc3ccc(C)nc3c2O)n1 (stereo not drawn) ?
TDP-43 yeast inh: -22%; FUS suppressor: 16µM*; Abeta rescue: inactive; aSyn rescue: -4%

What do the screens show for `CC(=O)c1c(C)[nH]c(C(=O)OCc2cccc(Cl)c2)c1C`?
TDP-43 yeast inh: 16µM*; FUS suppressor: inactive; Abeta rescue: inactive; aSyn rescue: -9%

What do the screens show for `CCOc1ccc(-c2nnc3ccc(SC(C)C)nn23)cc1`?
TDP-43 yeast inh: 16µM*; FUS suppressor: inactive; Abeta rescue: inactive; aSyn rescue: -7%

Results for O=C(OCCF)N1CCN(/[N+]([O-])=N/Oc2ccc([N+](=O)[O-])cc2[N+](=O)[O-])CC1 ?
aSyn rescue: -49%

How did N/C(=N\OC(=O)CCCOc1ccc(Cl)cc1Cl)c1ccncc1 do in these assays?
TDP-43 yeast inh: inconclusive; FUS suppressor: inactive; Abeta rescue: inactive; aSyn rescue: 21%

How did CCCN1C(=O)/C(=C\c2ccncc2)SC1=Nc1ccccc1 do in these assays?
TDP-43 yeast inh: inconclusive; Abeta rescue: inactive; aSyn rescue: -4%

What do the screens show for `O=C(c1ccc2nc[nH]c2c1)N1CCN(c2cccc(C(F)(F)F)c2)CC1`?
TDP-43 yeast inh: 9%; FUS suppressor: inactive; Abeta rescue: inactive; aSyn rescue: 0%

What do the screens show for `Cc1ccc(OCCOc2cccc(Br)c2)c([N+](=O)[O-])n1`?
TDP-43 yeast inh: 14µM*; FUS suppressor: inactive; Abeta rescue: inactive; aSyn rescue: 2%

What do the screens show for `COc1ccc([C@H]2CC(=O)C=C(c3ccc(SC)cc3)C2)cc1OC`?
TDP-43 yeast inh: 0%; FUS suppressor: inactive; Abeta rescue: inactive; aSyn rescue: 1%

How did C#CCSc1nc2ccccc2c(=O)n1CC=C do in these assays?
aSyn rescue: 5%

How did COc1cc(C=O)ccc1OCc1ccccc1Br do in these assays?
TDP-43 yeast inh: 11µM*; Abeta rescue: inactive; aSyn rescue: -19%

Results for C[N+]1(CC(=O)c2ccc(Oc3ccc(C(=O)C[N+]4(C)CCOCC4)cc3)cc2)CCOCC1 ?
aSyn rescue: -15%

Results for COc1cc(C(O)c2nc(-c3ccccc3OC)cs2)ccc1F (stereo not drawn) ?
TDP-43 yeast inh: 18µM*; FUS suppressor: inactive; Abeta rescue: inactive; aSyn rescue: inconclusive

Results for Cc1cc(Br)c2c(c1)[C@](O)(c1cn(C)c3ccccc13)C(=O)N2C ?
TDP-43 yeast inh: 22µM*; FUS suppressor: inactive; Abeta rescue: inconclusive; aSyn rescue: 0%

Results for CC(Sc1n[nH]c(N)n1)C(=O)C12CC3CC(CC(C3)C1)C2 (stereo not drawn) ?
TDP-43 yeast inh: -2%; FUS suppressor: inactive; Abeta rescue: inactive; aSyn rescue: -3%

How did CCN(CC)c1ccc(NC(=O)C2CCN(S(=O)(=O)c3ccc4c(c3)oc(=O)n4C)CC2)c(C)c1 do in these assays?
TDP-43 yeast inh: 0%; FUS suppressor: inactive; Abeta rescue: inactive

Results for Cc1ccc(Cc2c[nH]c(=S)s2)cc1 ?
TDP-43 yeast inh: 11µM*; FUS suppressor: inactive; Abeta rescue: inactive; aSyn rescue: 1%

How did CCc1ccc(NC(=O)CCCn2nc(CC)n3c(cc4occc43)c2=O)cc1 do in these assays?
TDP-43 yeast inh: 23%; FUS suppressor: inactive; Abeta rescue: inactive; aSyn rescue: 9%

How did C=C1C[C@@]23CC[C@H]4[C@@](C)(CCC[C@@]4(C)C(=O)OC4OC(CO)C(O)C(O)C4O)[C@@H]2CC[C@]1(OC1OC(CO)C(O)C(O)C1OC1OC(CO)C(O)C(O)C1O)C3 (stereo partly drawn) do in these assays?
aSyn rescue: 3%

How did COCCCC1CCN(C(=O)c2cc(COc3cc(C)ccc3C)on2)CC1 do in these assays?
TDP-43 yeast inh: 28µM*; FUS suppressor: inconclusive; Abeta rescue: inactive; aSyn rescue: -6%

Results for CCn1c(=S)[nH]c2cc(Cl)ccc21 ?
TDP-43 yeast inh: -10%; FUS suppressor: inactive; Abeta rescue: 13µM*; aSyn rescue: 5%

Results for O=C(NC(=S)NNC(=O)c1ccco1)c1ccccc1 ?
TDP-43 yeast inh: inconclusive; FUS suppressor: inactive; Abeta rescue: inconclusive; aSyn rescue: 13µM*

What do the screens show for `Cc1cccc(N2CCN(C(=O)C3CCN(C(=O)c4cc5sccc5n4C)CC3)CC2C)c1` (stereo not drawn)?
TDP-43 yeast inh: 20%; FUS suppressor: 32µM*; Abeta rescue: inconclusive

Results for COc1cc(OC)c(NC(=O)Cn2ncn3c(cc4cc(C)ccc43)c2=O)cc1Cl ?
TDP-43 yeast inh: 15%; FUS suppressor: inactive; Abeta rescue: inactive

Results for CCOC(=O)[C@]12CCCC=C1N(Cc1ccccc1)C(=O)[C@H](CC(=O)NCC13CC4CC(CC(C4)C1)C3)C2 ?
TDP-43 yeast inh: -5%; FUS suppressor: 13µM*; Abeta rescue: inactive; aSyn rescue: 6%

Results for Cc1ccc2nc(Nc3ccc(C)c(F)c3)c3nncn3c2c1 ?
TDP-43 yeast inh: 0%; FUS suppressor: inactive; Abeta rescue: inactive

Results for N#C/C(=C\c1ccncc1)c1nc2ccccc2o1 ?
TDP-43 yeast inh: -10%; FUS suppressor: inactive; Abeta rescue: inactive; aSyn rescue: 2%

What do the screens show for `O=C(NC(=S)Nc1cccc2cccnc12)c1cccs1`?
TDP-43 yeast inh: 13%; FUS suppressor: inactive; Abeta rescue: inactive; aSyn rescue: 16µM*

How did CC1CC(C)CN(C(=O)CSCC(=O)Nc2nc(-c3cccs3)cs2)C1 (stereo not drawn) do in these assays?
TDP-43 yeast inh: 0%; FUS suppressor: inactive; Abeta rescue: inactive; aSyn rescue: -7%

How did O=C(Nc1nc2c(s1)CCCC2)Oc1ccccc1 do in these assays?
TDP-43 yeast inh: 1%; FUS suppressor: inactive; Abeta rescue: inactive; aSyn rescue: 1%

Results for Cc1cc(Nc2ccccc2)n(-c2nc3ccccc3[nH]2)n1 ?
TDP-43 yeast inh: 16µM*; FUS suppressor: inactive; Abeta rescue: inactive; aSyn rescue: 10%

What do the screens show for `COc1ccc(-c2nc(CN3CCC(C(=O)NCc4ccc(F)cc4)CC3)c(C)o2)cc1OC`?
TDP-43 yeast inh: 2%; FUS suppressor: inactive; Abeta rescue: inactive

Screening data deposited in PubChem BioAssay by National Center for Advancing Translational Sciences (NCATS).
